ATG4B inh = blocks human ATG4B protease cleavage of LC3 substrate | ATG4B cleavage of LC3-PLA2, NBD-HPC fluorescence, 1 h | inhibition, % at 8.33 µM | Q9Y4P1 | 0.51% of 340,000 active | AID 504462; in the data active means inhibition above about 40%
Target sequence (Q9Y4P1 whole entry, looked up): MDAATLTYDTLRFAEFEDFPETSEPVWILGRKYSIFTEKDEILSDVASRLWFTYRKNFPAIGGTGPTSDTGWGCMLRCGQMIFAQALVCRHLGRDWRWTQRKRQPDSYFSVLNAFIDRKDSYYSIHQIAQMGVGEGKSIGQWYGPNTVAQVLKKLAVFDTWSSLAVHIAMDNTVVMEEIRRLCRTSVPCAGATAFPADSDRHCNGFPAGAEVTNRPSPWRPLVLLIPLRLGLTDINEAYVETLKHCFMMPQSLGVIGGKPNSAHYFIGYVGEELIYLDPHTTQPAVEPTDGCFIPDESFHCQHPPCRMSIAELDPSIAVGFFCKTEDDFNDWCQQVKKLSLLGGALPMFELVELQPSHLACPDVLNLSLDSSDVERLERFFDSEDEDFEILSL
SUMO Mot1 rescue = blocks SUMOylation pathway, rescuing yeast Mot1-301 growth. 1% of 320,000 active. growth rescue, % at 18.8 µM. S. cerevisiae Mot1-301 growth rescue, ATP luminescence, 38.5C; percent above DMSO median, 100 means doubled;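 active means every valid replicate shows activation above 250% relative to neutral control wells; inactive means the rest, any valid replicate at or below 250%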
Efflux pump mplx = inhibitors of Candida antifungal efflux pumps expressed in yeast. S. cerevisiae Candida pump triplex, Nile Red efflux. 0.44% of 330,000 active. inhibition, % at 10 µM;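 active means plate passing quality check with inhibition over a set limit, or well fluorescence over plate mean plus 4 SD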;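 further: Nile Red retained in pooled yeast measured as flow cytometry median fluorescence; higher means more Nile Red kept so more efflux inhibition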
V-ATPase pHluor = alters yeast V-ATPase proton transport. S. cerevisiae, pHLuorin cytosolic pH fluorescence. response, % at 10 µM. 0.37% of 350,000 active; in the data active means response mostly above about 7.3%, no sharp cut-off; inactive means mostly below about 5.4%; further: actives read high
AI-2 QS mod = Vibrio harveyi AI-2 quorum sensing modulation; Vibrio harveyi JMH597 AI-2 luminescence/OD600 ratio, 9 h; active compounds read low; strain lacks LuxN and CqsS sensors; 0 = neutral-control median; activity change, % at 7.5 µM; 0.4% of 300,000 active; AID 2094; in the data active means activity change below about -75%, passing the limit was not always enough;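 further: luminescence divided by OD600 gain over 9 h not by final OD600 alone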
Mot1 SUMO dose = yeast SUMO pathway inhibition in dose response; shares compounds with SUMO Mot1 rescue; S. cerevisiae Mot1-301 galactose growth, ATP luminescence, 24 h; -100 = growth of slx-deleted rescue strain; growth activity, percent, % at 42 µM; 2,300 tested, under 10 active;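 active means Signal drops as the depositor expects, and the fitted half-maximal dose is no more than ten times the top valid tested dose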;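 further: more negative values mean stronger growth rescue toward the control strain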
A number is an active result; 0 = inactive; - = no result given; + = active, no number. An excerpt weighted towards active compounds, which were near 2.5% of everything screened.

SMILES	ATG4B inh	SUMO Mot1 rescue	Efflux pump mplx	V-ATPase pHluor	AI-2 QS mod	Mot1 SUMO dose
COc1cccc(/C=N/NC(=O)CNC(=O)c2ccco2)c1O	0	400	0	0	0	0
c1ccc(C[C@H]2CNCCN2CCCCC2CCCCC2)cc1	0	0	0	0	0	-
CS(=O)(=O)c1ccc(Cl)c(C(=O)O)c1	0	608	0	0	0	0
CC(C)C[C@H]1CN=C(Nc2ccccc2)N1CCC1CCCC1	0	0	0	0	0	-
CSCCC(NC(=O)c1ccco1)C(=O)N1CCN(Cc2ccccc2)CC1 (stereo not given)	0	426	0	0	0	0
Cn1nc(C(=O)N2CCN(c3cccc(Cl)c3)CC2)c2c1-c1ccccc1S(=O)(=O)C2	0	0	0	0	0	-
Cc1ccc(C)c(NC(=O)CN(C)C(=O)COc2cccc3c2OC(C)(C)C3)c1	0	0	0	0	0	-
CCC1(CC)NC(=O)N(CC(=O)N2N=C(c3ccc(Cl)cc3)CC2c2ccco2)C1=O (stereo not given)	0	581	0	0	0	0
CCOC(=O)C1CC(c2ccccc2)=NNC1=O (stereo not given)	0	504	0	0	0	0
COc1cc(C(c2c(C)[nH][nH]c2=O)c2c(C)[nH][nH]c2=O)cc(OC)c1OC	0	674.1	0	0	0	0
COC(=O)c1sc(NC(=O)c2ccc(Cn3cc(Cl)cn3)o2)c(C#N)c1C	0	+	0	0	0	0
CCOC(=O)CSc1cc(C)nc2ccc(OC)cc12	0	476	0	0	0	0
COc1ccccc1NC(=O)c1nn(C)cc1Br	0	669	0	0	0	0
Fc1ccc(-c2csc3ncnc(N4CCN(Cc5ccccc5)CC4)c23)cc1	0	0	0	0	0	-
C/C(CC(=O)NCc1ccco1)=N\NC(=O)COc1ccc(C)cc1	0	0	0	0	0	-
Cc1ccc(N=c2ssnc2Cl)cc1	0	471	0	0	0	0
CC(=Nc1ccccc1)C1=C(O)CC(C)(C)CC1=O	0	432	0	0	0	0
COc1ccc(N(CC(=O)NCCC2=CCCCC2)S(=O)(=O)c2ccc(C)cc2)cc1OC	0	0	0	0	0	-
Cc1cccc2nc3ccccc3cc12	0	576.4	0	0	0	0
Cc1ccc(NS(=O)(=O)c2cc(C(=O)Nc3cccc([N+](=O)[O-])c3)ccc2C)cc1	0	476	0	0	0	0
Cc1ccc(C)c(N(CC(=O)NC2CCCCC2)C(=O)CNC(=O)c2ccco2)c1	0	0	0	0	0	-
CC(C)c1ccc2c(c1)CCC1C(C)(CN)CCCC21C (stereo not given)	0	616.6	0	0	0	0
Cc1ccc(C(=O)N2CCCC(CCC(=O)NCc3ccc(F)c(F)c3)C2)cn1 (stereo not given)	0	-	-	0	0	-
CCN1C(=NCC(C)C)N[C@@H](c2cccc(F)c2)C(C(=O)OC)=C1C	0	0	0	0	0	-
Fc1cccc2sc(Nc3nnc(-c4ccccc4)o3)nc12	0	0	0	0	0	-
SMILES	ATG4B inh	SUMO Mot1 rescue	Efflux pump mplx	V-ATPase pHluor	AI-2 QS mod	Mot1 SUMO dose
O=C(Nc1cnn(Cc2ccc(Cl)cc2)c1)c1ccc([N+](=O)[O-])cc1	0	390	0	0	0	0
CCCCCNC(=O)c1ccc2c(=O)n(CC3CCCO3)c(=O)[nH]c2c1 (stereo not given)	0	773	0	0	0	0
C=CSc1sc(Cl)c(N(C)C)c1[N+](=O)[O-]	0	411.3	0	0	0	0
COc1ccc(NC(=O)C2CCCN2S(=O)(=O)c2cccc3cccnc23)cc1OC (stereo not given)	0	414	0	0	0	0
COc1ccc(Cc2nnc(Cl)c3ccccc23)cc1OC	0	0	0	0	0	-
CC(C)CC(=O)Nc1ccc2c(c1)OCO2	0	0	0	0	0	-
CC(OC(=O)c1cc(S(=O)(=O)N2CCOCC2)ccc1F)C(=O)NCc1ccc2c(c1)OCO2 (stereo not given)	0	373.6	0	0	0	0
CCC(C)N(C(=O)Cn1nnc(-c2ccc(Cl)cc2)n1)C1CCS(=O)(=O)C1 (stereo not given)	0	0	0	0	0	-
COc1cc2c(cc1OC)C(c1ccccc1C)CC(=O)N2 (stereo not given)	0	732	0	0	0	0
O=C(COC(=O)c1cccc(O)c1)Nc1ccc(S(=O)(=O)N2CCOCC2)cc1	0	0	0	0	-	-
COC(=O)[C@@H]1C[C@@H]2CC[C@@H](O)C[C@@H]2N1Cc1ccc(N2CCN(C)CC2)cc1	0	522	0	0	0	0
CC(=O)N1CCc2cc(S(=O)(=O)CCC(=O)N3CCN(c4ccccc4)CC3)ccc21	0	0	0	0	0	-
CC(C)C(OC(=O)CN1C(=O)COc2ccccc21)C(=O)NC1CCCC1 (stereo not given)	0	783.7	0	0	0	0
O=C(c1ccc(COc2ccccc2Cl)o1)N1N=C(C(F)F)CC1(O)C(F)F (stereo not given)	0	438	0	0	0	0
CCN(C(=O)Cn1c(=O)oc2ccccc21)c1cccc(C)c1	0	628	0	0	0	0
COc1cc(/C=N/NC2=NS(=O)(=O)c3ccccc32)cc(OC)c1OC	0	630	0	0	0	0
CC(C)(C)N/N=C1\CC(c2ccccc2)Oc2ccccc21 (stereo not given)	0	0	0	0	0	-
CC(=O)Nc1ccc(S(=O)(=O)Nc2ncccn2)cc1	0	0	0	0	0	-
O=C(CNC(=O)c1cccs1)c1ccc(Br)cc1	0	0	0	0	0	-
COc1ccccc1Nc1cc(C(=O)N2CCc3ccccc3C2)c2ccccc2n1	-	0	0	-	0	-
CCOc1ncccc1C(=O)OCC(=O)Nc1cccc(S(N)(=O)=O)c1	0	0	0	0	0	-
O=C(c1ccc2c(c1)OCO2)N1CCC2(CC1)Oc1ccc(F)cc1C(=O)C21CC(c2cccnc2)=NO1 (stereo not given)	0	0	0	0	0	-
Cc1cc([N+](=O)[O-])c2ccccc2c1NS(=O)(=O)c1ccccc1	0	-	-	0	-	-
O=C(COC(=O)c1cc(Cl)cc(Cl)c1)NCc1ccco1	0	0	0	0	-	-
COc1cc(Cl)ccc1OCc1cc(C(=O)N(C)Cc2cccc3cnccc23)no1	0	0	0	0	0	-
COc1cc(C(=O)OCC(=O)N2CCC(C)CC2)cc2c1OCCO2	0	0	0	0	-	-
O=C(CSc1nnnn1-c1ccc2c(c1)OCCO2)N1CCN(C(=O)c2ccco2)CC1	0	0	0	0	0	-
COc1ccccc1C1NC(=O)CS1 (stereo not given)	0	360	0	0	0	0
O=C(NC1CCCCCC1)C1CCN(S(=O)(=O)c2cccc3cccnc23)CC1	0	561	0	0	0	0
